Experimental findings from PubChem BioAssay (EPA / NIEHS) are described below.

Activity calls are given as the source filed them. The calls were made as follows: active = hit-call score of the fitted dose curve at least 0.9, where 1 is the maximum; inactive = score below 0.9.

Read-out in test [1]: Urokinase-type plasminogen activator receptor (uPAR), PLAUR (gene 5329)
The test can be described thus: BSK_BE3C_uPAR: BioMAP Diversity Plus: BE3C Assay for Urokinase-type plasminogen activator receptor (uPAR) Biomarker Activity (AID 2283039).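 As to outcome: uPAR protein level measured by ELISA on the cells; cells exposed to compound for one day before measurement.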 Particulars: primary human bronchial epithelial cells; actives raise or lower the signal. The method, boiled down:
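Chemically treated human bronchial epithelial cells (lung primary) are assayed for uPAR by ELISA after 24 h, with data fitted in both directions using DMSO as negative control.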

Read-out in test [2]: Interleukin-6 (IL6), IL6 (gene 3569)
In words: BSK_CASM3C_IL6: BioMAP Diversity Plus: CASM3C Assay for Interleukin-6 (IL6) Biomarker Activity for (AID 2283040). To be noted: primary human coronary artery smooth muscle cells; actives raise or lower the signal.

Read-out in test [3]: Tissue plasminogen activator (tPA), PLAT (gene 5327)
The test can be described thus: BSK_BE3C_tPA: BioMAP Diversity Plus: BE3C Assay for Tissue plasminogen activator (tPA) Biomarker Activity (AID 2283041).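 Also: tPA level quantified by ELISA one day after compound addition.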 To be noted: primary human bronchial epithelial cells; actives raise or lower the signal. Put shortly:
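Using human lung primary bronchial epithelial cells, tPA was measured by ELISA 24 h after dosing; data fitted relative to DMSO.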

Read-out in test [4]: Interleukin-8 (IL8), CXCL8 (gene 3576)
The test can be described thus: BSK_CASM3C_IL8: BioMAP Diversity Plus: CASM3C Assay for Interleukin-8 (IL8) Biomarker Activity (AID 2283042).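 Also: IL-8 protein level quantified by ELISA.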 To be noted: primary human coronary artery smooth muscle cells; actives raise or lower the signal.

Read-out in test [5]: Human Leukocyte Antigen - DR isotype (HLADR), HLA-DRA (gene 3122)
In words: BSK_CASM3C_HLADR: BioMAP Diversity Plus: CASM3C Assay for Human Leukocyte Antigen - DR isotype (HLADR) Biomarker Activity (AID 2283043).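 Also: cell-surface HLA-DR protein level quantified by ELISA.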 To be noted: primary human coronary artery smooth muscle cells; actives raise or lower the signal.

Read-out in test [6]: Macrophage colony-stimulating factor (MCSF), CSF1 (gene 1435)
The test can be described thus: BSK_CASM3C_MCSF: BioMAP Diversity Plus: CASM3C Assay for Macrophage colony-stimulating factor (MCSF) Biomarker Activity (AID 2283044).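 Also: M-CSF protein amount quantified by ELISA after 24 h exposure.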 To be noted: primary human coronary artery smooth muscle cells; actives raise or lower the signal.

Read-out in test [7]: Low-density lipoprotein receptor (LDLR), LDLR (gene 3949)
In words: BSK_CASM3C_LDLR: BioMAP Diversity Plus: CASM3C Assay for Low-density lipoprotein receptor (LDLR) Biomarker Activity (AID 2283045).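 Also: LDLR protein level on the cell surface quantified by ELISA.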 To be noted: primary human coronary artery smooth muscle cells; actives raise or lower the signal.

Read-out in test [8]: Monocyte Chemoattractant Protein-1 (MCP1), CCL2 (gene 6347)
The test can be described thus: BSK_CASM3C_MCP1: BioMAP Diversity Plus: CASM3C Assay for Monocyte Chemoattractant Protein-1 (MCP1) Biomarker Activity (AID 2283046).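 Also: MCP-1 level quantified by ELISA 24 h after dosing.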 To be noted: primary human coronary artery smooth muscle cells; actives raise or lower the signal.

The nature of test [9]: BSK_CASM3C_Proliferation: Cell Proliferation Assessment in the BioMAP Diversity Plus: CASM3C Assay (AID 2283047).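 Also: sulforhodamine B total protein stain as relative cell number at 560 nm; sub-confluent cells exposed 48 h before staining; fitted both ways against DMSO so gain or loss of cell number.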 To be noted: primary human coronary artery smooth muscle cells.
Read-out in test [10]: Monokine induced gamma interferon (MIG), CXCL9 (gene 4283)
The test can be described thus: BSK_CASM3C_MIG: BioMAP Diversity Plus: CASM3C Assay for Monokine induced gamma interferon (MIG) Biomarker Activity (AID 2283048).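 Also: MIG protein level measured by ELISA.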 Particulars: primary human coronary artery smooth muscle cells; actives raise or lower the signal.

Read-out in test [11]: serum amyloid A (SAA), SAA1 (gene 6288)
The test can be described thus: BSK_CASM3C_SAA: BioMAP Diversity Plus: CASM3C Assay for serum amyloid A (SAA) Biomarker Activity (AID 2283049).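 Also: SAA protein level quantified by ELISA.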 To be noted: primary human coronary artery smooth muscle cells; actives raise or lower the signal.

The nature of test [12]: BSK_CASM3C_SRB: Viability Assessment in the BioMAP Diversity Plus: CASM3C Assay (AID 2283050).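 Also: total protein by SRB staining as cytotoxicity measure in parallel cultures; cells exposed to compound for 24 h.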 To be noted: primary human coronary artery smooth muscle cells.
Read-out in test [13]: Thrombomodulin, THBD (gene 7056)
In words: BSK_CASM3C_Thrombomodulin: BioMAP Diversity Plus: CASM3C Assay for Thrombomodulin Biomarker Activity (AID 2283051).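 Also: thrombomodulin protein level measured by ELISA 24 h after dosing.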 To be noted: primary human coronary artery smooth muscle cells; actives raise or lower the signal.

Read-out in test [14]: Tissue Factor, F3 (gene 2152)
In words: BSK_CASM3C_TissueFactor: BioMAP Diversity Plus: CASM3C Assay for Tissue Factor Biomarker Activity (AID 2283052).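 Also: cell surface tissue factor protein level read by ELISA.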 Particulars: primary human coronary artery smooth muscle cells; actives raise or lower the signal.

Read-out in test [15]: Interferon-gamma inducible Protein 10 (IP10), CXCL10 (gene 3627)
In words: BSK_hDFCGF_IP10: BioMAP Diversity Plus: hDFCGF Assay for Interferon-gamma inducible Protein 10 (IP10) Biomarker Activity (AID 2283053). To be noted: primary human foreskin fibroblasts; actives raise or lower the signal. Put shortly:
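Chemical-treated human skin fibroblasts (primary) were sampled at 24 h for IP-10 by ELISA. Both increases and decreases relative to DMSO were scored.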

Read-out in test [16]: Urokinase-type plasminogen activator receptor (uPAR), PLAUR (gene 5329)
The test can be described thus: BSK_CASM3C_uPAR: BioMAP Diversity Plus: CASM3C Assay for Urokinase-type plasminogen activator receptor (uPAR) Biomarker Activity (AID 2283054).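 Also: cell-surface uPAR protein level quantified by ELISA.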 To be noted: primary human coronary artery smooth muscle cells; actives raise or lower the signal.

Read-out in test [17]: Vascular cell adhesion molecule 1 (VCAM1), VCAM1 (gene 7412)
In words: BSK_CASM3C_VCAM1: BioMAP Diversity Plus: CASM3C Assay for Vascular cell adhesion molecule 1 (VCAM1) Biomarker Activity (AID 2283055).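 Also: VCAM-1 protein level quantified by ELISA on the cells.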 To be noted: primary human coronary artery smooth muscle cells; actives raise or lower the signal.

Read-out in test [18]: Collagen III, COL3A1 (gene 1281)
In words: BSK_hDFCGF_CollagenIII: BioMAP Diversity Plus: hDFCGF Assay for Collagen III Biomarker Activity (AID 2283056). To be noted: primary human foreskin fibroblasts; actives raise or lower the signal. Put shortly:
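ELISA readout of Collagen III in human dermal (foreskin) fibroblasts, taken 24 h post-treatment. Gain or loss relative to DMSO vehicle fitted in both directions.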

Read-out in test [19]: Epidermal growth factor receptor (EGFR), EGFR (gene 1956)
The test can be described thus: BSK_hDFCGF_EGFR: BioMAP Diversity Plus: hDFCGF Assay for Epidermal growth factor receptor (EGFR) Biomarker Activity (AID 2283057). To be noted: primary human foreskin fibroblasts; actives raise or lower the signal. The method, boiled down: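 Cell-based multiplexed assay in primary human foreskin fibroblasts. EGFR is read by ELISA 24 h after treatment and compared with DMSO controls.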

Read-out in test [20]: Interleukin-8 (IL8), CXCL8 (gene 3576)
The test can be described thus: BSK_hDFCGF_IL8: BioMAP Diversity Plus: hDFCGF Assay for Interleukin-8 (IL8) Biomarker Activity (AID 2283058). To be noted: primary human foreskin fibroblasts; actives raise or lower the signal. The method, boiled down:
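IL-8 levels read by ELISA at 24 hours after dosing human skin fibroblast cultures. Parallel SRB staining assessed overt cytotoxicity, and gain or loss of signal was fitted against DMSO control.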

The term AC50 denotes the concentration at which the activity in the assay is half-maximal. As to `CNC(=S)S`, the AC50 is 11.7 µM (active) in test [1], 9.42 µM (active) in test [13] and 20 µM (active) in [15]. In addition, the result in [2], in test [3], in [4], in [5], in [6] and in [7] was inactive. In addition, the outcome in test [8], in test [9], in test [10], in [11], in test [12] and in test [14] was inactive. The result in [16], in test [17], in test [18], in test [19] and in test [20] was inactive.
As for `COP(N)(=O)SC` (stereo not given), the result in test [1], in [2], in [3], in [4], in test [5] and in test [6] was inactive. Further, the outcome in test [7], in [8], in test [9], in test [10], in test [11] and in test [12] was inactive. Besides, the outcome in test [13], in test [14], in test [15], in test [16], in test [17] and in [18] was inactive. Moreover, the result in [19] and in test [20] was inactive.
As to `Oc1ccccc1-c1ccccc1`, the result in test [1], in [2], in test [3], in test [4], in [5] and in [6] was inactive. Also, the outcome in test [7], in test [8], in [9], in test [10], in test [11] and in test [12] was inactive. The result in test [13], in test [14], in test [15], in [16], in test [17] and in test [18] was inactive. The result in [19] and in [20] was inactive.
For the molecule `COC(=O)C=C(C)OP(=O)(OC)OC`, the result in test [1], in [2], in test [3], in test [4], in [5] and in test [6] was inactive. The result in test [7], in [8], in test [9], in test [10], in [11] and in test [12] was inactive. Moreover, the outcome in [13], in test [14], in test [15], in test [16], in test [17] and in test [18] was inactive. Also, the result in [19] and in [20] was inactive.
In the case of `COC(=O)N(OC)c1ccccc1COc1ccn(-c2ccc(Cl)cc2)n1`, the result in [1], in test [2], in [3], in test [5], in test [6] and in test [7] was inactive. In addition, the result in test [8], in test [10], in [11], in test [12], in [14] and in [15] was inactive. The outcome in test [16] and in test [19] was inactive. Moreover, the AC50 in test [4] was 15.8 µM (active); in test [9], 6.45 µM (active); in test [13], 31.2 µM (active); in test [17] it was 11.7 µM (active); in test [18] it was 0.8 µM (active); in test [20] it was 5.63 µM (active).
Take `N#Cc1nn(-c2c(Cl)cc(C(F)(F)F)cc2Cl)c(N)c1S(=O)C(F)(F)F` (stereo not given): the outcome in test [1], in test [2], in test [3], in test [4], in test [5] and in test [7] was inactive. In addition, the result in test [8], in [10], in [11], in test [14], in [16] and in [18] was inactive. The result in test [20] was inactive. Besides, the AC50 was 25.1 µM (active) in [6]; 20 µM (active) in test [9]; 24.9 µM (active) in [12]; 21.9 µM (active) in test [13]; 2.24 µM (active) in test [15]; 23.6 µM (active) in [17]. Further, in test [19], the AC50 is 1.71 µM (active).
